GLP1R cytotox = cytotoxicity in counter-screen for GLP-1R inverse agonists. Potency, µM (highest dose often 38.3 µM), hits mostly inhibitors. HEK293 cAMP-luciferase reporter cells, luminescence, 24 h. AID 624418. 0.13% of 410,000 active;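 also: loss of luciferase light is scored as toxicity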
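Here, cytotoxicity is scored as loss of luminescence. The MLSMR collection was tested on cells seeded in medium containing 10% Nu serum, with a 24 hr compound exposure preceded by 12 hours of culture.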
Mito fusion yeast = blocks mitochondrial division or promotes mitochondrial fusion | Potency, µM (doses to about 46.1 µM), hits mostly activators | S. cerevisiae fusion-defective mutant growth rescue, CellTiterGlo 48 h | 0.23% of 320,000 active; also: nearly all actives have a fitted effect of over 45% in size
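Growth-rescue viability read-out: after 48 h at the non-permissive 37C in glycerol/ethanol YPEG, yeast mitochondrial fusion mutants are measured by CellTiterGlo luminescence; compounds (23 nl pinned per well) restoring growth score as division inhibitors or fusion activators.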
BRCA1 expr act = BRCA1 expression activation. Potency, µM (highest dose often 46.1 µM), hits mostly activators. MCF7-BRCA1-FFLuc reporter, luminescence, 48 h; response scale: scaled: vehicle 0%, 10 µM genistein 100%. AID 624202. 1.1% of 380,000 active; also: nearly all actives have a fitted effect of over 80% in size
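Compounds are tested at multiple concentrations on MCF7 BRCA1-luciferase reporter cells seeded at 2000 per well; after 48 h, a single luminescence end-point is taken and curves fitted to the normalized data.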
GLP1R inv ag = inverse agonists of human GLP-1 receptor; P43220; HEK293 GLP-1R CRE-luciferase, luminescence, 24 h; GLP-1R form is constitutively active; Potency, µM (titrated, usually from 38.3 µM), actives largely listed as inhibitors; 1.6% of 410,000 active; also: nearly all actives have a fitted effect of over 55% in size
Target sequence (P43220 whole entry, looked up): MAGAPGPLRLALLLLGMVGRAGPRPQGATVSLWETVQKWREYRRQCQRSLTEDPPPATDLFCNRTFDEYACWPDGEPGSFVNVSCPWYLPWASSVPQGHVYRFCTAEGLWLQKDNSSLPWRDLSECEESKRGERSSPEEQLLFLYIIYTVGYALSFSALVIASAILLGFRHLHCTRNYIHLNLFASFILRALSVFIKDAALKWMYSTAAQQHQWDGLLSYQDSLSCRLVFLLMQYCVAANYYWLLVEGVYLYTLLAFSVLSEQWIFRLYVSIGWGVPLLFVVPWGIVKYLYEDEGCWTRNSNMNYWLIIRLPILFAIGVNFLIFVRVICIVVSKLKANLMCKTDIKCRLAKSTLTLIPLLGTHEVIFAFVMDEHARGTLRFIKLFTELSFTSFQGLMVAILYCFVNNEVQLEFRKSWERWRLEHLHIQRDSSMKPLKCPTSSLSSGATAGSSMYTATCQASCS
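HEK293 cells stably co-expressing constitutively active GLP-1R and a cAMP-responsive luciferase reporter were seeded in DMEM with 10% Nu serum, given compounds after 12 h, and incubated 24 h at 37 deg C. Luminescence was then read.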
GLP-1R agonist = agonists of human GLP-1 receptor; P43220; HEK293 GLP-1R CRE-luciferase, luminescence, 4-6 h; cells express a hypersensitive GLP-1R form; Potency, µM (top dose mostly 45.6 µM), hits mostly activators; 0.007% of 380,000 active; AID 624172
Hits are given with their value; . = inactive; ? = inconclusive; / = no result shown; [ ] = remark or other dose. An excerpt weighted towards active compounds, which were near 2.8% of everything screened. Calls follow the shape of the dose curve; as a rule, active = well fitted curve in the direction sought with a large enough effect; inconclusive = small, poorly fitted or top-dose-only effect, or another doubt; inactive = no such curve, though single readings can be large; an effect the other way counts as inactive or inconclusive.

SMILES | GLP1R cytotox | Mito fusion yeast | BRCA1 expr act | GLP1R inv ag | GLP-1R agonist
O=C(CNC(=O)c1ccc(Br)cc1)Nc1ccc2c(c1)CCC2 | . | / | . | . | .
C/C(=N\NC(=S)NCc1ccccc1)c1ccccc1 | ? | . | ? | ? | ?
Cc1ccc(OCc2cc(C(=O)N(C)C3CCCc4ccccc43)no2)cc1C (configuration not stated) | . | / | . | 11µM | .
CN(C)c1ccc(/C=N/NC(=O)c2ccn(C)n2)cc1 | . | . | ? | . | .
Cc1occc1C(=O)N/N=C/c1cccs1 | . | . | 12.6µM | . | .
COC(=O)CN(c1nc(C)cc(OC)n1)S(=O)(=O)c1ccccc1 | . | . | . | . | .
Cc1ccc(S(N)(=O)=O)cc1NC(=O)C(c1ccccc1)c1ccccc1 | . | . | . | . | .
N#Cc1ccc(N2Cc3ccccc3C2=NC(=O)c2cccnc2Cl)cc1 | . | . | 12.6µM | . | .
Cc1ccc(/C=N/NC(=O)c2cccs2)s1 | . | . | 11µM | . | .
C/C(=N\Nc1nc2ccccc2s1)c1ccc(Br)s1 | ? | . | . | 10µM | .
COc1ccccc1N1CCN(Cc2ccc(OC)c(OC)c2OC)CC1 | ? | . | .[1.84 µM] | . | .
COc1ccc(C(=O)O/N=C(\N)Cc2ccc(Cl)c(Cl)c2)cc1OC | 5.6µM | . | . | ? | .
COc1cccc(C(=O)NC(=S)Nc2ccccc2N2CCCCC2)c1 | . | . | . | 5.62µM | .
Cc1nc2cc3ccccc3cc2c(=O)[nH]1 | . | .[1.84 µM] | 11µM | . | .
O=S(=O)(c1cc(Br)c(Br)s1)N1CCN(c2ccccc2)CC1 | . | / | / | . | /
c1ccc(CCNc2nc(-c3ccccc3)cs2)cc1 | / | / | / | / | .
CCn1c(Cc2ccccc2)nnc1SCC(=O)Nc1nccs1 | . | . | . | . | .
Clc1ccccc1-c1nnc(SCc2nc(-c3ccccc3)no2)n1-c1ccccc1 | . | / | / | 10µM | /
Cc1ccc(SCc2nc(-c3ccc(C(=O)NCCc4ccc(Cl)cc4)cc3)oc2C)cc1 | . | / | / | . | /
Cc1ccc2nc(SC(C(=O)Nc3ccc(F)cc3)c3ccccc3)[nH]c2c1 (configuration not stated) | ? | . | . | 5.62µM | .
CCOc1cc(NC(=S)NCCCN2CCOCC2)c(OCC)cc1NC(=O)c1ccc(C)cc1 | . | . | . | . | .
CC(C)CC(c1nnnn1Cc1ccco1)N1CCN(c2cccc(Cl)c2)CC1 (configuration not stated) | . | ? | . | 10µM | .
Cc1ccc2nc(SCC(=O)NCc3ccco3)c(C)cc2c1 | . | . | . | . | .
CC1(C)CC(=O)C(C=Nc2ccc3[nH]ncc3c2)=C(O)C1 | . | . | . | . | .
CCOC(=O)c1sc(=S)n(-c2ccc(OC)cc2)c1C | . | . | . | ? | .
SMILES | GLP1R cytotox | Mito fusion yeast | BRCA1 expr act | GLP1R inv ag | GLP-1R agonist
CC1CCN(C(=O)C2CCCN(c3ncnc4c3nc3n4CCCCC3)C2)CC1 (configuration not stated) | . | . | . | . | .
O=C(C1CC1)N1CCc2cc(Br)cc(S(=O)(=O)Nc3ccc(F)c(F)c3)c21 | ? | / | . | 22.4µM | .
Cn1c(C(O)c2ccc(Br)cc2)nc(Cl)c1Cl (configuration not stated) | . | . | . | ? | .
COc1cc(OC)cc(-c2c(-c3ccc(F)cc3)c3cc(Br)ccc3n2C)c1 | . | . | . | 7.9µM | .
O=C(Oc1ccc(-c2cnc3ccccc3n2)cc1)c1cccc([N+](=O)[O-])c1 | . | . | 3.2µM | . | .
CC(C)CNS(=O)(=O)c1ccc(S(=O)(=O)NC2CCOC(C)(C)C2)cc1 (configuration not stated) | . | / | . | . | .
Cc1sc(NC(=O)CSc2nc(O)cc(=O)[nH]2)nc1-c1ccccc1 | . | . | . | . | .
Cc1ccc(-c2cn3nc(C)c(C)nc3n2)cc1 | . | . | . | 1.4µM | .
